# In PubChem BioAssay AID1159580 (chemical genetic matrix, 2015):
# Screen size: about 5,500 compounds; about 2,000 (36%) were called active. Not shown: some 18% with an inconclusive outcome. The list shows a part of the results. Unmarked numbers belong to inactive results. Cut-off read from the data, not from the text of the source: active = normalized growth mostly below about 0.91 (no sharp cut-off); inconclusive = no clear call, values can overlap the other calls; inactive = mostly above about 0.92.
# Assay: chemical genetic growth profiling, strain panel (AID 1159580);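 note: tested at 20 µM; growth read once vehicle control cultures reached saturation at 30 °C; 1 = growth at the plate median or of vehicle wells; lower values mean less growth of the strain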
# Settings: growth OD
# [1] = S. cerevisiae deletion strains, locus YDL101C, strain DUN1, stronger effect = lower value
# [2] = S. cerevisiae deletion strains, locus YHR030C, strain SLT2, stronger effect = lower value
# [3] = S. cerevisiae deletion strains, locus YAL013W, strain DEP1, stronger effect = lower value
# [4] = S. cerevisiae deletion strains, locus YBR229C, strain ROT2, stronger effect = lower value
# [5] = S. cerevisiae deletion strains, locus YDR150W, strain NUM1, stronger effect = lower value
# [6] = S. cerevisiae deletion strains, locus YEL061C, strain CIN8, stronger effect = lower value
# [7] = S. cerevisiae deletion strains, locus YGR078C, strain PAC10, stronger effect = lower value
# [8] = S. cerevisiae deletion strains, locus YHR087W, strain rtc3, stronger effect = lower value
# [9] = S. cerevisiae deletion strains, locus YJR043C, strain POL32, stronger effect = lower value
# [10] = S. cerevisiae deletion strains, locus YJR075W, strain HOC1, stronger effect = lower value
# [11] = S. cerevisiae deletion strains, locus YLR039C, strain RIC1, stronger effect = lower value
# [12] = S. cerevisiae deletion strains, locus YLR058C, strain SHM2 (second series), stronger effect = lower value
# [13] = S. cerevisiae deletion strains, locus YLR085C, strain ARP6, stronger effect = lower value
# [14] = S. cerevisiae deletion strains, locus YLR262C, strain YPT6, stronger effect = lower value
# [15] = S. cerevisiae deletion strains, locus YML094W, strain GIM5, stronger effect = lower value
# [16] = S. cerevisiae deletion strains, locus YMR219W, strain ESC1, stronger effect = lower value
# [17] = S. cerevisiae deletion strains, locus YMR263W, strain SAP30, stronger effect = lower value
# [18] = S. cerevisiae deletion strains, locus YMR307W, strain GAS1, stronger effect = lower value
# [19] = S. cerevisiae deletion strains, locus YNL153C, strain GIM3, stronger effect = lower value
# [20] = S. cerevisiae deletion strains, locus YNL298W, strain CLA4 (second series), stronger effect = lower value
# [21] = S. cerevisiae deletion strains, locus YNL322C, strain KRE1, stronger effect = lower value
# [22] = S. cerevisiae deletion strains, locus YNR030W, strain Alg12, stronger effect = lower value
# [23] = S. cerevisiae deletion strains, locus YPL055C, strain LGE1, stronger effect = lower value
# [24] = S. cerevisiae deletion strains, locus YPL241C, strain CIN2, stronger effect = lower value
# [25] = S. cerevisiae deletion strains, locus YPR135W, strain CTF4, stronger effect = lower value
smiles,measurement,setting,value
FC(F)(F)c1ccncc1-c1nc(-c2ccc(Cl)cc2)cs1,normalized growth,"S. cerevisiae deletion strains, locus YAR019C, strain CDC15, stronger effect = lower value",0.982
same,normalized growth,"S. cerevisiae deletion strains, locus YBL105C, strain PKC1, stronger effect = lower value",0.984
same,normalized growth,"S. cerevisiae deletion strains, locus YBR135W, strain CKS1, stronger effect = lower value",0.98
same,normalized growth,"S. cerevisiae deletion strains, locus YBR136W, strain MEC1, stronger effect = lower value",0.982
same,normalized growth,"S. cerevisiae deletion strains, locus YBR160W, strain CDC28, stronger effect = lower value",0.985
same,normalized growth,"S. cerevisiae deletion strains, locus YDL017W, strain CDC7, stronger effect = lower value",0.991
same,normalized growth,"S. cerevisiae deletion strains, locus YDL028C, strain MPS1, stronger effect = lower value",0.978
same,normalized growth,[1],0.97
same,normalized growth,"S. cerevisiae deletion strains, locus YDL108W, strain KIN28, stronger effect = lower value",0.984
same,normalized growth,"S. cerevisiae deletion strains, locus YDL132W, strain cdc53, stronger effect = lower value",0.973
same,normalized growth,"S. cerevisiae deletion strains, locus YDL214C, strain PRR2, stronger effect = lower value",0.914
same,normalized growth,"S. cerevisiae deletion strains, locus YDR052C, strain DBF4, stronger effect = lower value",0.989
same,normalized growth,"S. cerevisiae deletion strains, locus YDR054C, strain cdc34, stronger effect = lower value",0.979
same,normalized growth,"S. cerevisiae deletion strains, locus YDR226W, strain ADK1, stronger effect = lower value",0.979
same,normalized growth,"S. cerevisiae deletion strains, locus YDR477W, strain SNF1, stronger effect = lower value",0.949
same,normalized growth,"S. cerevisiae deletion strains, locus YER123W, strain YCK3, stronger effect = lower value",0.852
same,normalized growth,"S. cerevisiae deletion strains, locus YER133W, strain GLC7, stronger effect = lower value",0.936
same,normalized growth,"S. cerevisiae deletion strains, locus YFL009W, strain cdc4, stronger effect = lower value",0.981
same,normalized growth,"S. cerevisiae deletion strains, locus YFL029C, strain CAK1, stronger effect = lower value",0.977
same,normalized growth,"S. cerevisiae deletion strains, locus YFR003C, strain YPI1, stronger effect = lower value",0.985
same,normalized growth,"S. cerevisiae deletion strains, locus YFR019W, strain FAB1, stronger effect = lower value",0.887
same,normalized growth,"S. cerevisiae deletion strains, locus YFR028C, strain CDC14, stronger effect = lower value",0.976
same,normalized growth,"S. cerevisiae deletion strains, locus YGR040W, strain KSS1, stronger effect = lower value",0.923
same,normalized growth,"S. cerevisiae deletion strains, locus YGR052W, strain FMP48, stronger effect = lower value",0.869
same,normalized growth,"S. cerevisiae deletion strains, locus YGR092W, strain DBF2, stronger effect = lower value",0.933
same,normalized growth,[2],0.78 (active)
same,normalized growth,"S. cerevisiae deletion strains, locus YHR079C, strain IRE1, stronger effect = lower value",0.775
same,normalized growth,"S. cerevisiae deletion strains, locus YHR082C, strain KSP1, stronger effect = lower value",1
same,normalized growth,"S. cerevisiae deletion strains, locus YHR205W, strain SCH9, stronger effect = lower value",0.894
same,normalized growth,"S. cerevisiae deletion strains, locus YIL147C, strain SLN1, stronger effect = lower value",0.987
same,normalized growth,"S. cerevisiae deletion strains, locus YJL095W, strain BCK1, stronger effect = lower value",0.759
same,normalized growth,"S. cerevisiae deletion strains, locus YJL128C, strain PBS2, stronger effect = lower value",0.896
same,normalized growth,"S. cerevisiae deletion strains, locus YJL157C, strain FAR1, stronger effect = lower value",0.927
same,normalized growth,"S. cerevisiae deletion strains, locus YJR016C, strain ILV3, stronger effect = lower value",0.979
same,normalized growth,"S. cerevisiae deletion strains, locus YJR066W, strain TOR1 (second series), stronger effect = lower value",0.937
same,normalized growth,"S. cerevisiae deletion strains, locus YJR066W, strain TOR1, stronger effect = lower value",1.01
same,normalized growth,"S. cerevisiae deletion strains, locus YKL048C, strain ELM1, stronger effect = lower value",0.955
same,normalized growth,"S. cerevisiae deletion strains, locus YKL067W, strain YNK1, stronger effect = lower value",0.922
same,normalized growth,"S. cerevisiae deletion strains, locus YKL101W, strain HSL1, stronger effect = lower value",0.919
same,normalized growth,"S. cerevisiae deletion strains, locus YKL193C, strain SDS22, stronger effect = lower value",0.986
same,normalized growth,"S. cerevisiae deletion strains, locus YKL203C, strain TOR2, stronger effect = lower value",1.01
same,normalized growth,"S. cerevisiae deletion strains, locus YLR113W, strain HOG1, stronger effect = lower value",0.686 (active)
same,normalized growth,"S. cerevisiae deletion strains, locus YLR133W, strain CKI1, stronger effect = lower value",0.911
same,normalized growth,"S. cerevisiae deletion strains, locus YLR403W, strain SFP1, stronger effect = lower value",0.934
same,normalized growth,"S. cerevisiae deletion strains, locus YML070W, strain DAK1, stronger effect = lower value",0.878
same,normalized growth,"S. cerevisiae deletion strains, locus YMR001C, strain CDC5, stronger effect = lower value",0.986
same,normalized growth,"S. cerevisiae deletion strains, locus YMR205C, strain PFK2 (second series), stronger effect = lower value",0.905
same,normalized growth,"S. cerevisiae deletion strains, locus YMR277W, strain FCP1, stronger effect = lower value",0.962
same,normalized growth,"S. cerevisiae deletion strains, locus YNL006W, strain LST8, stronger effect = lower value",0.99
same,normalized growth,"S. cerevisiae deletion strains, locus YNL020C, strain ARK1, stronger effect = lower value",0.906
same,normalized growth,"S. cerevisiae deletion strains, locus YNL161W, strain CBK1, stronger effect = lower value",0.971
same,normalized growth,"S. cerevisiae deletion strains, locus YNL183C, strain NPR1, stronger effect = lower value",0.774
same,normalized growth,"S. cerevisiae deletion strains, locus YNL207W, strain RIO2, stronger effect = lower value",0.987
same,normalized growth,"S. cerevisiae deletion strains, locus YNL222W, strain SSU72, stronger effect = lower value",0.98
same,normalized growth,"S. cerevisiae deletion strains, locus YNL307C, strain MCK1 (second series), stronger effect = lower value",0.922
same,normalized growth,"S. cerevisiae deletion strains, locus YOL078W, strain AVO1, stronger effect = lower value",0.972
same,normalized growth,"S. cerevisiae deletion strains, locus YOL136C, strain PFK27, stronger effect = lower value",0.868
same,normalized growth,"S. cerevisiae deletion strains, locus YOR061W, strain CKA2, stronger effect = lower value",0.933
same,normalized growth,"S. cerevisiae deletion strains, locus YOR119C, strain RIO1, stronger effect = lower value",0.975
same,normalized growth,"S. cerevisiae deletion strains, locus YOR231W, strain MKK1, stronger effect = lower value",0.766
same,normalized growth,"S. cerevisiae deletion strains, locus YOR329C, strain SCD5, stronger effect = lower value",0.981
same,normalized growth,"S. cerevisiae deletion strains, locus YPL031C, strain PHO85, stronger effect = lower value",0.917
same,normalized growth,"S. cerevisiae deletion strains, locus YPL153C, strain RAD53, stronger effect = lower value",0.917
same,normalized growth,"S. cerevisiae deletion strains, locus YPL204W, strain HRR25, stronger effect = lower value",0.908
same,normalized growth,"S. cerevisiae deletion strains, locus YPL209C, strain IPL1, stronger effect = lower value",0.987
same,normalized growth,"S. cerevisiae deletion strains, locus YPL256C, strain CLN2, stronger effect = lower value",0.682 (active)
same,normalized growth,"S. cerevisiae deletion strains, locus YPR025C, strain CCL1, stronger effect = lower value",0.988
same,normalized growth,"S. cerevisiae deletion strains, locus YPR106W, strain ISR1, stronger effect = lower value",0.956
same,normalized growth,"S. cerevisiae deletion strains, locus YPR111W, strain DBF20, stronger effect = lower value",0.949
same,normalized growth,"S. cerevisiae deletion strains, strain NNK1, stronger effect = lower value",0.942
same,normalized growth,"S. cerevisiae deletion strains, strain TSCII, stronger effect = lower value",0.972
Cc1c(-c2csc(-c3ccc(Cl)cc3)n2)sc2ccc(Cl)cc12,normalized growth,[3],1.03
same,normalized growth,[4],1.03
same,normalized growth,[1],1.05
same,normalized growth,[5],1.01
same,normalized growth,[6],0.996
same,normalized growth,[7],1.04
same,normalized growth,"S. cerevisiae deletion strains, locus YGR229C, strain SMI1, stronger effect = lower value",1.03
same,normalized growth,[2],1.07
same,normalized growth,[8],1.03
same,normalized growth,[9],1.04
same,normalized growth,[10],1.02
same,normalized growth,[11],1.07
same,normalized growth,[12],1.05
same,normalized growth,[13],1.05
same,normalized growth,[14],1.09
same,normalized growth,[15],1.04
same,normalized growth,[16],1.04
same,normalized growth,[17],1.02
same,normalized growth,[18],1.07
same,normalized growth,[19],1.02
same,normalized growth,[20],1.09
same,normalized growth,[21],1.04
same,normalized growth,[22],1.04
same,normalized growth,"S. cerevisiae deletion strains, locus YOL006C, strain TOP1, stronger effect = lower value",1.1
same,normalized growth,[23],0.999
same,normalized growth,[24],1.03
same,normalized growth,[25],1.07
same,normalized growth,"S. cerevisiae strains, strain wild type, stronger effect = lower value",1.04
N/C(=N/O)c1cnccc1C(F)(F)F,normalized growth,[3],0.987
same,normalized growth,[4],1.01
same,normalized growth,[1],1.01
same,normalized growth,"S. cerevisiae deletion strains, locus YDL134C, strain PPH21, stronger effect = lower value",0.999
same,normalized growth,[5],0.986
same,normalized growth,[6],0.998
same,normalized growth,[7],0.994
same,normalized growth,[2],0.978
same,normalized growth,[8],0.986
same,normalized growth,"S. cerevisiae deletion strains, locus YJL187C, strain SWE1, stronger effect = lower value",0.991
same,normalized growth,[9],0.993
same,normalized growth,[10],0.993
same,normalized growth,"S. cerevisiae deletion strains, locus YKL190W, strain CNB1, stronger effect = lower value",0.997
same,normalized growth,[11],1.04
same,normalized growth,[12],0.993
same,normalized growth,[13],0.976
same,normalized growth,[14],0.99
same,normalized growth,[15],1.05
same,normalized growth,[16],0.996
same,normalized growth,[17],0.977
same,normalized growth,[18],0.958
same,normalized growth,[19],1.01
same,normalized growth,[20],0.996
same,normalized growth,[21],1
same,normalized growth,[22],0.999
same,normalized growth,[23],0.989
same,normalized growth,[24],1.03
same,normalized growth,[25],1.01
